Results published in PubChem BioAssay (NCI).
Compounds without any hit were thinned out: in the full panel of roughly 79,000, 15% have a hit. Active and inactive are the calls of the source. Cut-off read from the data, not from the text of the source: active = growth inhibition above about 70%; inactive = the rest.

How the values were obtained:
[1] = NCI Yeast Anticancer Drug Screen. Data for the rad50 strain (AID 155);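 note: 0% = growth of vehicle-only cultures of the same strain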; conditions: S. cerevisiae rad50 strain growth inhibition; at 50.0 µM; active compounds read high
In short: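 DNA repair mutant yeast, compound exposure, growth read-out; inhibition is taken relative to vehicle.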

[2] = NCI Yeast Anticancer Drug Screen. Data for the mec2-1 strain (AID 157); conditions: S. cerevisiae mec2-1 strain, at 50.0 µM, active compounds read high
In short: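 Readout is yeast growth inhibition, normalised to vehicle-treated controls, in the mec2-1 strain exposed to compound.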

[3] = NCI Yeast Anticancer Drug Screen. Data for the sgs1 mgt1 strain (AID 161);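 note: 0% = growth of cultures given vehicle only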; conditions: S. cerevisiae sgs1 mgt1 strain, at 50.0 µM, active compounds read high
In short: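 Percent growth inhibition was derived by comparing compound-exposed mutant yeast with vehicle-exposed cultures. The strain carries alterations in DNA damage repair.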

[4] = NCI Yeast Anticancer Drug Screen. Data for the cln2 rad14 strain (AID 165);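 note: 0% = growth equal to vehicle treated cultures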; conditions: S. cerevisiae cln2 rad14 strain, at 50.0 µM, active compounds read high
In short: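 Relative to vehicle controls, growth inhibition of compound-treated cln2 rad14 yeast was recorded.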

[5] = NCI Yeast Anticancer Drug Screen. Data for the bub3 strain (AID 167); conditions: S. cerevisiae bub3 mutant strain, at 50.0 µM, active compounds read high
In short: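 In this screen, a yeast mutant lacking normal mitotic checkpoint function is challenged with compound. Relative growth versus vehicle gives the inhibition value.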

[6] = NCI Yeast Anticancer Drug Screen. Data for the mlh1 rad18 strain (AID 175); conditions: S. cerevisiae mlh1 rad18 strain growth inhibition; at 50.0 µM; active compounds read high
In short: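 Test agents were incubated with a yeast strain of defined genotype (DNA damage repair defect). Inhibition of growth was derived by comparison with vehicle-exposed cultures.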

Measured: growth inhibition

Cc1cccc(N2CCN(c3ccc4nonc4c3[N+](=O)[O-])CC2)c1
inactive: [1] -5.05% | [2] -4.4% | [3] -9.9% | [4] -13% | [5] -13.9% | [6] -15.3%

Cc1nc2ccccc2n1C(=O)c1c(F)c(F)c(F)c(F)c1F
inactive: [1] -35.9% | [2] -17.6% | [3] -28.6% | [4] -18.7% | [5] -9.8% | [6] -18.9%

COc1ccc(-c2nc(N)nc3c2CN(CCCC(=O)O)C3=O)cc1
inactive: [1] -4.65% | [2] 30.3% | [3] -4.25% | [4] -30.8% | [5] 9.3% | [6] -10.4%

COc1ccc(NC(=O)CC(=O)n2nc(-c3ccccc3)c(N=Nc3ccccc3C)c2-c2ccccc2)cc1
inactive: [1] -1.5% | [2] -2.1% | [3] -0.8% | [4] 7.8% | [5] 21.1% | [6] 6.65%

Cc1ccc(S(=O)(=O)OCCOc2ccc(C(C)(C)CC(C)(C)C)cc2)cc1
inactive: [1] 43.9% | [2] -15.6% | [3] 30.5% | [4] -6.2% | [5] -1.65% | [6] 8.8%

CC(=O)c1ccc(CCCCc2ccc([N+](=O)[O-])cc2)cc1
inactive: [1] -4.2% | [2] -17.8% | [3] 16.5% | [4] -59.5% | [5] 18.2% | [6] -32%

CN1COc2c3c(c4ccccc4c2C1)CN(C)CO3
inactive: [1] 7.1% | [2] 2.35% | [3] 1.2% | [4] -16.9% | [5] 6.35% | [6] -0.3%

O=C1Nc2n[nH]c(=S)n2NC12c1ccccc1-c1ccccc12
inactive: [1] -45.8% | [2] -14.2% | [3] -28.1% | [4] -19.9% | [5] -21.7% | [6] -63.2%

COc1cc2c[n+](C)c(-c3ccc(Cl)c(Cl)c3)c(OC)c2cc1OC
inactive: [1] 56.1% | [2] 8.15% | [3] 41.5% | [4] 31.4% | [5] 14.9% | [6] 41.5%

CC1CCC(CC(N)=O)C1(C)C (stereo unspecified)
inactive: [1] 11.8% | [2] -7.15% | [3] 2.75% | [4] -22.2% | [5] 2.85% | [6] 0.35%

CC(=O)OCSc1ncnc2c1ncn2CN1CCOCC1
inactive: [1] 7.15% | [2] 2.25% | [3] -19.9% | [4] 1.8% | [5] -4.85% | [6] 7.85%

CCOC(=O)C(CNCc1ccccc1)(c1ccccc1)c1ccccc1
inactive: [1] -6.5% | [2] -4.85% | [3] -23.9% | [4] -31.3% | [5] 9.95% | [6] 2.45%

CC(=O)/C(=C\n1c(=S)[nH]c2ccc([N+](=O)[O-])cc21)C(=O)Nc1ccccc1C
inactive: [1] 2.1% | [2] -44.8% | [3] -5.05% | [4] -2.8% | [5] -20.4% | [6] -7.3%

S=C(NC1CCCCC1)N1CCC(CCCC2CCN(C(=S)NC3CCCCC3)CC2)CC1
inactive: [1] -42.8% | [2] -31.2% | [3] -44.5% | [4] -1.05% | [5] -41.8% | [6] -46.2%

c1ccc(Nc2nnc(Nc3ccccc3)s2)cc1
inactive: [1] -6.15% | [2] 21.6% | [3] 53% | [4] -21.2% | [5] 3.9% | [6] -21.1%

COc1cc(C2C(Cl)C(=O)N2n2cnc3ccccc3c2=O)ccc1O (stereo unspecified)
inactive: [1] -22.7% | [2] 3.3% | [3] -11.2% | [4] 12.8% | [5] -10.2% | [6] -11.8%

O=C(Oc1ccc2ccccc2c1CN1CCOCC1)c1ccc([N+](=O)[O-])cc1
inactive: [1] 45.8% | [2] 29.9% | [3] 33.8% | [4] 30.1% | [5] 35.5% | [6] 52%

O=C(O)c1cc2ccccc2c2cc3ccccc3cc12
inactive: [1] 28.6% | [2] 39% | [3] 26.6% | [4] 57.3% | [5] 33.2%
active: [6] 70.8%

CC1CCC2C(C)C3C(CC4C5CC=C6CC(O)CCC6(C)C5CCC43COC(=O)c3ccccc3)N2C1 (stereo unspecified)
inactive: [1] 44.4% | [2] 16.8% | [3] 55.8% | [4] 21.4% | [5] 5.95% | [6] 42.6%

O=C(C(O)c1ccccc1)N1CCCCC1 (stereo unspecified)
inactive: [1] 32.6% | [2] 14.2% | [3] -2.95% | [4] 9.85% | [5] 4.3% | [6] 21.6%

Nc1ncnc2c1S(=O)(=O)NCN2
inactive: [1] 5.05% | [2] -15.8% | [3] 0.45% | [4] -17.3% | [5] -3.15% | [6] -11.7%

COC(=O)Oc1nn(C(=O)OC)c(=O)c2ccccc12 (tested in a mixture with another compound)
inactive: [1] -5.85% | [2] 3.1% | [3] 3% | [4] -0.8% | [5] 11.3% | [6] 33.5%

C=CCCC1(C)OC(C)C(C)O1 (stereo unspecified)
inactive: [1] 8.75% | [2] 3.65% | [3] -0.95% | [4] -33% | [5] -5.85% | [6] -4.9%

Brc1ccc(-c2nnc(-c3ccc(Br)cc3)o2)cc1
inactive: [1] 14.8% | [2] -4.6% | [3] -0.8% | [4] -4.7% | [5] 0.25% | [6] 1.4%

OCC1OC(n2cc3ccccc3n2)C(O)C1O (stereo unspecified)
inactive: [1] 3.55% | [2] 4.85% | [3] -5.55% | [4] -3.8% | [5] 5.65% | [6] -8.45%

O=C1OC(=O)C2=C1CCC2
inactive: [1] -5% | [2] -14.1% | [3] -20.4% | [4] 13.3% | [5] 3.85% | [6] -12.4%

COc1ccc(Nc2cnc3cc(N)ccc3n2)cc1OC
inactive: [1] -15.3% | [2] -21.6% | [3] -38.5% | [4] -8.35% | [5] -30.3% | [6] 1.7%

Cc1cc2c(=O)cc(-c3ccc(O)cc3)oc2c(C(=O)O)c1C
inactive: [1] 2.7% | [2] -4.45% | [3] 14.3% | [4] 24.8% | [5] 0.6% | [6] 4.4%

COC(=O)C1CC/C(=N\Nc2ccc([N+](=O)[O-])cc2[N+](=O)[O-])CC1C(=O)OC (stereo unspecified)
inactive: [1] 10.2% | [2] -5.75% | [3] -8.75% | [4] -1.65% | [5] 5.2% | [6] 19.6%

O=Cc1cc2c(cc1-c1c(C=O)ccc3c1OCO3)OCO2
inactive: [1] 58.2% | [2] 27.2% | [3] 46.9% | [4] 18.6% | [5] 30.9% | [6] 26.6%

CCOc1ccccc1C=C1c2ccccc2C(=O)c2ccccc21
inactive: [1] 10.3% | [2] -7.6% | [3] -3.6% | [4] -21.6% | [5] 18.1% | [6] 6.25%

CC1(C)C(N2CCOCC2)CS1(=O)=O (stereo unspecified)
inactive: [1] 1.75% | [2] -5.2% | [3] -1.5% | [4] -24.2% | [5] -15.7% | [6] 3.25%

COC(=O)/C(=N/O)C(C(=O)OC)C(=O)C(=O)Nc1c(Cl)cc(C)cc1S(=O)(=O)O (stereo unspecified)
inactive: [1] 6.4% | [2] 4.35% | [3] -22.4% | [4] -14.1% | [5] -2.9% | [6] 8.15%

O=C1CC(=O)c2cccc3cccc1c23
inactive: [1] 42.8% | [2] 22.7% | [3] 44.4% | [4] 7.35% | [5] 47.9% | [6] 27.1%

CCc1c(CN)c(CC)c(CNC2=NCCN2)c(CC)c1CNC1=NCCN1
inactive: [1] 13.6% | [2] 3.45% | [3] 12.2% | [4] 10.9% | [5] 12.8% | [6] 15.2%

O=C(Nc1cccc([N+](=O)[O-])c1)N1CCCC1
inactive: [1] -7.1% | [2] -16.4% | [3] -7.75% | [4] -3.9% | [5] -7.5% | [6] -20.6%

CCS(=O)O
inactive: [1] -21.2% | [2] 15.9% | [3] 1.3% | [4] -4.25% | [5] -6.8% | [6] -8.9%

CN(CCC1(C)C(=O)CCc2ccccc21)Cc1ccccc1 (stereo unspecified)
inactive: [1] 12.9% | [2] 21.8% | [3] 22.8% | [4] 30.9% | [5] 14.1% | [6] 17.1%

C=CCC1(C)C(=O)CCC1=O
inactive: [1] -18.5% | [2] -5.8% | [3] 0.6% | [4] -12.6% | [5] 1.15% | [6] -4.1%

O=C(c1ccccc1)C(O)(c1ccccc1)C1CCCC/C1=N\N(c1ccccc1)c1ccccc1 (stereo unspecified)
inactive: [1] 37% | [2] 31.4% | [3] 29.9% | [4] 32.7% | [5] -20.4% | [6] 37.3%

CCCNc1nc(Cl)nc2c1cnn2C
inactive: [1] 7.6% | [2] -8.4% | [3] 9.5% | [4] 1.25% | [5] 14.4% | [6] 6.95%
